Assay results: PubChem BioAssay (EPA / NIEHS)
The source made the active and inactive calls. How the source made its calls: active means hit-call score of the fitted dose curve at least 0.9, where 1 is the maximum; inactive means score below 0.9.

Columns and labels:
Conditions in all cases: mRNA level, 48 h; actives raise or lower the signal
[1] = read-out: Tumor necrosis factor receptor superfamily member 6 (Homo sapiens) (UniProt P25445); assay: LTEA_HepaRG_FAS: Life Technologies and Expression Analysis (LTEA) Assay for Fas cell surface death receptor (FAS) using HepaRG (AID 2283447)
How it was run: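 Differentiated HepaRG cells in serum-free induction medium were exposed 48 h to 8 half-log concentrations up to 100 uM in 0.5% DMSO, in duplicate. FAS mRNA was measured by qRT-PCR normalised to ACTB, GAPDH and POLR2A; bidirectional fit versus DMSO.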

[2] = read-out: Fatty acid synthase (Homo sapiens) (UniProt P49327); assay: LTEA_HepaRG_FASN: Life Technologies and Expression Analysis (LTEA) Assay for Fatty Acid Synthase (FASN) using HepaRG (AID 2283448)
How it was run: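 HepaRG, 48 h exposure, 8-pt half-log series top 100 uM, 0.5% DMSO vehicle, duplicates. Readout: FASN transcript by Fluidigm qRT-PCR; housekeeping-normalized; bidirectional curve fit vs DMSO baseline.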

[3] = read-out: Cyclin D2 (CCND2), CCND2 (gene 894); assay: LTEA_HepaRG_CCND2: Life Technologies and Expression Analysis (LTEA) Assay for Cyclin D2 (CCND2) using HepaRG (AID 2283449);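 further: CCND2 transcript measured by TaqMan qRT-PCR and normalised to three housekeeping genes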
How it was run: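 HepaRG, 48 h dosing, 8-pt half-log curve from 100 uM, 0.5% DMSO; duplicate wells. Readout: CCND2 transcript by microfluidic qRT-PCR, housekeeping-normalised; bidirectional fit vs DMSO baseline.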

[4] = read-out: Cyclin Dependent Kinase Inhibitor 1A (CDKN1A), CDKN1A (gene 1026); assay: LTEA_HepaRG_CDKN1A: Life Technologies and Expression Analysis (LTEA) Assay for Cyclin Dependent Kinase Inhibitor 1A (CDKN1A) using HepaRG (AID 2283450)
How it was run: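 Cryopreserved HepaRG cells were plated and cultured 48 h, then switched to serum-free induction medium. Chemicals (eight half-log concentrations, top 100 uM, 0.5% DMSO) were applied for 48 h. Lysates underwent qRT-PCR for CDKN1A with housekeeping normalization.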

[5] = read-out: catalase (CAT), CAT (gene 847); assay: LTEA_HepaRG_CAT: Life Technologies and Expression Analysis (LTEA) Assay for catalase (CAT) using HepaRG (AID 2283452)
How it was run: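 HepaRG cells in serum-free induction medium, 0.5% DMSO vehicle, exposed 48 h in duplicate over 8 half-log concentrations from 100 uM. CAT mRNA measured by qRT-PCR, normalized to ACTB, GAPDH, POLR2A; bidirectional fit versus DMSO.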

[6] = read-out: flavin-containing dimethylaniline monooxygenases 3 (FMO3), FMO3 (gene 2328); assay: LTEA_HepaRG_FMO3: Life Technologies and Expression Analysis (LTEA) Assay for flavin-containing dimethylaniline monooxygenases 3 (FMO3) using HepaRG (AID 2283453)
How it was run: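 Eight-point concentration-response in serum-free HepaRG cultures (top 100 uM, 0.5% DMSO, 48 h). Read-out: FMO3 mRNA level normalized to three endogenous control genes, fitted bidirectionally versus vehicle.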

[7] = read-out: Cytochrome P450 (CYP1A1), CYP1A1 (gene 1543); assay: LTEA_HepaRG_CYP1A1: Life Technologies and Expression Analysis (LTEA) Assay for Cytochrome P450 (CYP1A1) using HepaRG (AID 2283454)
How it was run: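 Induction of CYP1A1 mRNA in a human hepatic cell line was measured 48 h after dosing, with 1 mM phenobarbital as induction positive control and 0.5% DMSO vehicle as baseline for bidirectional curve fitting.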

[8] = read-out: CFLAR gene, CFLAR (gene 8837); assay: LTEA_HepaRG_CFLAR: Life Technologies and Expression Analysis (LTEA) Assay for CFLAR gene using HepaRG (AID 2283455)
How it was run: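 qRT-PCR read-out (Fluidigm/TaqMan) of CFLAR mRNA, normalized to three housekeeping genes, in differentiated human HepaRG cells after 48 h chemical exposure; 8-point half-log series from 100 uM in 0.5% DMSO; bidirectional curve fitting versus DMSO.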

[9] = read-out: Forkhead box O1 (FOXO1), FOXO1 (gene 2308); assay: LTEA_HepaRG_FOXO1: Life Technologies and Expression Analysis (LTEA) Assay for Forkhead box O1 (FOXO1) using HepaRG (AID 2283456)
How it was run: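 HepaRG, 48 h exposure, 8-pt half-log series from 100 uM in 0.5% DMSO, duplicates; Fluidigm qRT-PCR mRNA, housekeeping-normalised; bidirectional fit vs DMSO baseline.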

[10] = read-out: growth arrest and DNA damage 45 (GADD45A), GADD45A (gene 1647); assay: LTEA_HepaRG_GADD45A: Life Technologies and Expression Analysis (LTEA) Assay for growth arrest and DNA damage 45 (GADD45A) using HepaRG (AID 2283458)
How it was run: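 HepaRG, 48 h exposure, 8 conc. (top 100 uM, half-log steps), 0.5% DMSO vehicle, duplicates. Read-out: qRT-PCR mRNA level, housekeeping-normalized (ACTB/GAPDH/POLR2A). Curves fit bidirectionally vs DMSO baseline.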

[11] = read-out: Forkhead box O3 (FOXO3), FOXO3 (gene 2309); assay: LTEA_HepaRG_FOXO3: Life Technologies and Expression Analysis (LTEA) Assay for Forkhead box O3 (FOXO3) using HepaRG (AID 2283459)
How it was run: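 qRT-PCR readout of FOXO3 transcript, normalized to three housekeeping genes (ACTB, GAPDH, POLR2A); gain or loss fitted against 0.5% DMSO vehicle. HepaRG cells, 48 h chemical exposure, 8-point half-log series, top 100 uM.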

[12] = read-out: ABC Transporter (ABCB1), ABCB1 (gene 5243); assay: LTEA_HepaRG_ABCB1: Life Technologies and Expression Analysis (LTEA) Assay for ABC Transporter (ABCB1) using HepaRG (AID 2283460)
How it was run: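 HepaRG, 48 h exposure, 8-pt half-log series from 100 uM, 0.5% DMSO vehicle, duplicates. Readout: ABCB1 transcript by Fluidigm TaqMan qRT-PCR, housekeeping-normalized; bidirectional curve fit vs DMSO baseline.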

[13] = read-out: growth arrest and DNA damage 45 (GADD45B), GADD45B (gene 4616); assay: LTEA_HepaRG_GADD45B: Life Technologies and Expression Analysis (LTEA) Assay for growth arrest and DNA damage 45 (GADD45B) using HepaRG (AID 2283461)
How it was run: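 Values are bidirectional concentration-response fits against 0.5% DMSO controls. Underlying data: qRT-PCR mRNA levels in human HepaRG liver cells treated 48 h in serum-free induction medium, eight concentrations topping at 100 uM.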

[14] = read-out: ABC Transporter (ABCC3), ABCC3 (gene 8714); assay: LTEA_HepaRG_ABCC3: Life Technologies and Expression Analysis (LTEA) Assay for ABC Transporter (ABCC3) using HepaRG (AID 2283462)
How it was run: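 Differentiated HepaRG liver cells receive test chemicals at eight concentrations (max 100 uM) for 48 h. Expression of ABCC3 is quantified by qRT-PCR against ACTB, GAPDH and POLR2A, and activity is fitted in both directions against the DMSO control.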

[15] = read-out: ABC Transporter (ABCC2), ABCC2 (gene 1244); assay: LTEA_HepaRG_ABCC2: Life Technologies and Expression Analysis (LTEA) Assay for ABC Transporter (ABCC2) using HepaRG (AID 2283464)
How it was run: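 Gene expression of ABCC2 was determined by qRT-PCR in HepaRG cells exposed 48 h to chemicals (highest 100 uM, half-log dilutions). Activity was fitted in both directions relative to 0.5% DMSO vehicle.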

[16] = read-out: Broad substrate specificity ATP-binding cassette transporter ABCG2 (Homo sapiens) (UniProt Q9UNQ0); assay: LTEA_HepaRG_ABCG2: Life Technologies and Expression Analysis (LTEA) Assay for ABC Transporter (ABCG2) using HepaRG (AID 2283465)
How it was run: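 HepaRG, 48 h exposure, 8-pt half-log series from 100 uM, 0.5% DMSO vehicle, duplicates. Readout: ABCG2 transcript by qRT-PCR (Fluidigm array), housekeeping-normalized; bidirectional curve fit relative to DMSO baseline.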

[17] = read-out: Cyclin D1 (CCND1), CCND1 (gene 595); assay: LTEA_HepaRG_CCND1: Life Technologies and Expression Analysis (LTEA) Assay for Cyclin D1 (CCND1) using HepaRG (AID 2283451)
How it was run: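 Human liver HepaRG line; 48 h dosing, 8 conc. ≤100 uM, 0.5% DMSO; TaqMan qRT-PCR mRNA, 3 housekeeping genes; bidirectional curve fit vs DMSO.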

[18] = read-out: ABC Transporter (ABCB11), ABCB11 (gene 8647); assay: LTEA_HepaRG_ABCB11: Life Technologies and Expression Analysis (LTEA) Assay for ABC Transporter (ABCB11) using HepaRG (AID 2283463)
How it was run: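 HepaRG, 48 h exposure, 8-pt half-log CRC top 100 uM, 0.5% DMSO vehicle, duplicates. Readout: TaqMan qRT-PCR of ABCB11 mRNA, housekeeping-normalized (ACTB/GAPDH/POLR2A). Bidirectional fit vs DMSO baseline.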

Measured: AC50

Sequence of Broad substrate specificity ATP-binding cassette transporter ABCG2 (Homo sapiens) (Q9UNQ0 whole entry, looked up): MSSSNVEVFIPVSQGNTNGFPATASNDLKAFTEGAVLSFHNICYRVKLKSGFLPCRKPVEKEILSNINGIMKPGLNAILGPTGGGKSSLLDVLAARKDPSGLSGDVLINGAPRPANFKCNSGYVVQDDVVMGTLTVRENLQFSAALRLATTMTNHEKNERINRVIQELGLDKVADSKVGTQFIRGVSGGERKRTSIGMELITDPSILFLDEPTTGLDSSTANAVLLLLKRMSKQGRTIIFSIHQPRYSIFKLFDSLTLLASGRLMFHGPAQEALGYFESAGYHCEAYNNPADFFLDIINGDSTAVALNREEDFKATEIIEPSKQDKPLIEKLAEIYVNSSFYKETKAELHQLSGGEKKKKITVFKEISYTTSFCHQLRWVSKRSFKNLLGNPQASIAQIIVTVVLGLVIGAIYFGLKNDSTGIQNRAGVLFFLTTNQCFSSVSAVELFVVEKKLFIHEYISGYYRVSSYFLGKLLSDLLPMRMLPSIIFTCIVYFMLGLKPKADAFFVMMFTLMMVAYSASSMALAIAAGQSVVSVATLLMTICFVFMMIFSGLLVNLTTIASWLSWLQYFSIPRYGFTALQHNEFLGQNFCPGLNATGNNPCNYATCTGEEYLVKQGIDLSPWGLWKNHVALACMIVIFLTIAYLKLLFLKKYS
Sequence of Fatty acid synthase (Homo sapiens) (P49327 whole entry, looked up): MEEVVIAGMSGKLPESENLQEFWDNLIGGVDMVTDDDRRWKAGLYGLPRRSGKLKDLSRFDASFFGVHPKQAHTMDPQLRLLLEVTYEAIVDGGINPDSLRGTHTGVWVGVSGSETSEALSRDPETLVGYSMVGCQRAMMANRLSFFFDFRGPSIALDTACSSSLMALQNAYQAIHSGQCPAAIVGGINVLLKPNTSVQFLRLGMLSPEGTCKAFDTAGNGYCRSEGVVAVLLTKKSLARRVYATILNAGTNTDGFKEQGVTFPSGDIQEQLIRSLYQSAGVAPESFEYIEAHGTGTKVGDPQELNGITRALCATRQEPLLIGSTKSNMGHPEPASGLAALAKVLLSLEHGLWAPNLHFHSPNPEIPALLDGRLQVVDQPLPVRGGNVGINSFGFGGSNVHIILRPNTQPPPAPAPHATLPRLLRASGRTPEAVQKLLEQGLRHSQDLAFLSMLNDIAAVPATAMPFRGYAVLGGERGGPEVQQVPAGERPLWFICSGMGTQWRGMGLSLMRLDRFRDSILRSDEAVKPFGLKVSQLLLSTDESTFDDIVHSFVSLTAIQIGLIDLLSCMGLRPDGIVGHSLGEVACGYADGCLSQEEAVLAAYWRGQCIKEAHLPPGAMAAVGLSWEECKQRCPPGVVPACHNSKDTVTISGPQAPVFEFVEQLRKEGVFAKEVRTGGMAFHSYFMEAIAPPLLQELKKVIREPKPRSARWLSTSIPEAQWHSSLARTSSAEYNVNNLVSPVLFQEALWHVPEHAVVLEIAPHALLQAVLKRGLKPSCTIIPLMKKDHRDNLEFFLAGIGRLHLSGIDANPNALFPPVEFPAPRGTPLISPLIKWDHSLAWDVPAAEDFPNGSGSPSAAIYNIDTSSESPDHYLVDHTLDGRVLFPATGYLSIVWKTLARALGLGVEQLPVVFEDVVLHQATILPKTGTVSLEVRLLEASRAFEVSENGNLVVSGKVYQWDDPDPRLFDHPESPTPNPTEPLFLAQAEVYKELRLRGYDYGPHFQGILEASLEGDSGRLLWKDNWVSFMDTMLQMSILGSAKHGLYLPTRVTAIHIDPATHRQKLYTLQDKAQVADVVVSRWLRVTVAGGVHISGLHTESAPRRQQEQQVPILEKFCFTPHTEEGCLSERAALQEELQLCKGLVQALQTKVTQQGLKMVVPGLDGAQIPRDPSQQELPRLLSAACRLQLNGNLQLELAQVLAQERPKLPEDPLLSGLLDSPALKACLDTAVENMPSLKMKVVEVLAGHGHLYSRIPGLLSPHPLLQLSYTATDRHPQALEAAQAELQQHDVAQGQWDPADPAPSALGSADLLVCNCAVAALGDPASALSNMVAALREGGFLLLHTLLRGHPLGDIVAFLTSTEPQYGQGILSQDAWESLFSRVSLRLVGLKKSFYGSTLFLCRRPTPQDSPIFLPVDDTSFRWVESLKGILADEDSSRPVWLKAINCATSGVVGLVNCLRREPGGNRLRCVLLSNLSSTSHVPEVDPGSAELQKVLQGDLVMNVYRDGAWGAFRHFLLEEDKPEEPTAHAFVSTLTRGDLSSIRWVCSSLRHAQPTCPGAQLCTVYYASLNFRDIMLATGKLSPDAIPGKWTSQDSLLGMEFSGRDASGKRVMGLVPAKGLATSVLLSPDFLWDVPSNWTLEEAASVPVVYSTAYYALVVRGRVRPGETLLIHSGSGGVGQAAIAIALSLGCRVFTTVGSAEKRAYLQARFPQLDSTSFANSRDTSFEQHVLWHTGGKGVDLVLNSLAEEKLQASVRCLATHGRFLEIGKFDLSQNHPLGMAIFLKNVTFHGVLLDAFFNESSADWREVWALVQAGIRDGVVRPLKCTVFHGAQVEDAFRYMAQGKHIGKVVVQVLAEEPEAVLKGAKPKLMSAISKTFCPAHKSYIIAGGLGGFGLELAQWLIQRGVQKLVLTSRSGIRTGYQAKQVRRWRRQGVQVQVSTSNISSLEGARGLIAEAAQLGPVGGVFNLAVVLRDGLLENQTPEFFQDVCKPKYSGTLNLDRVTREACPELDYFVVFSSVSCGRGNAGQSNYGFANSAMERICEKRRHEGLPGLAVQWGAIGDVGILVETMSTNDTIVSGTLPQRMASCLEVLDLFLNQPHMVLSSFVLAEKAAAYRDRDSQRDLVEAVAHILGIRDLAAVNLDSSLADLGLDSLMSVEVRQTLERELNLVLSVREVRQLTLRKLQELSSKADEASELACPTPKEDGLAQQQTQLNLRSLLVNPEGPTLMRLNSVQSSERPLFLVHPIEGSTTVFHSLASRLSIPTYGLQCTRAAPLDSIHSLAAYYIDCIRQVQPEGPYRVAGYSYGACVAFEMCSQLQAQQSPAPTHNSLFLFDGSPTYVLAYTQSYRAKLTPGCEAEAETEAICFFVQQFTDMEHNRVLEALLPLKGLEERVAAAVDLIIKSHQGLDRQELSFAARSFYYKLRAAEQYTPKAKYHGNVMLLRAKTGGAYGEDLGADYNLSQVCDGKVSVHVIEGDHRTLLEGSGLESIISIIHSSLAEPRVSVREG

CCCCOC(=O)CCCCC(=O)OCCCC
active: [7] 50 µM
not listed: [16] | [17] | [18]
inactive: all other assays above

O=C(O)CC(O)(CC(=O)O)C(=O)O
active: [7] 50 µM
not listed: [15] | [17] | [18]
inactive: all other assays above

Cc1ccc(C(C)(C)C)c(O)c1
active: [7] 41.7 µM
not listed: [3] | [17] | [18]
inactive: all other assays above

CC(=O)OCC(COC(C)=O)OC(C)=O
active: [7] 12 µM
not listed: [16] | [17] | [18]
inactive: all other assays above

O=C(NS(=O)(=O)/C=C/c1cccs1)c1ccc(F)cc1Br
active: [7] 50 µM | [12] 13.2 µM | [15] 7.3 µM
not listed: [3] | [16] | [17] | [18]
inactive: all other assays above

Cc1cn([C@H]2C=C[C@@H](CO)O2)c(=O)[nH]c1=O
active: [7] 69.4 µM
not listed: [2] | [9]
inactive: all other assays above

Cn1cnc2c1c(=O)[nH]c(=O)n2C
not listed: [7] | [17] | [18]
inactive: all other assays above

O=C1O[C@H]([C@H](O)CO)C(O)=C1O
active: [7] 64.4 µM
not listed: [9] | [16] | [17] | [18]
inactive: all other assays above

CCCCCCCCCCCCCCCCO
active: [5] 9.92 µM | [7] 8.36 µM
not listed: [17] | [18]
inactive: all other assays above

C/C=C/c1ccc(OC)cc1
active: [7] 50 µM
not listed: [3] | [16] | [17]
inactive: all other assays above

COC(=O)CCC(=O)OC
active: [7] 50 µM
not listed: [3] | [18]
inactive: all other assays above

O=C(N[C@@H](c1ccccc1)[C@@H]1CCCCN1)c1cccc(C(F)(F)F)c1Cl
active: [2] 85 µM | [5] 56.7 µM | [6] 53.7 µM | [8] 77.2 µM | [11] 73.4 µM | [12] 89.9 µM | [13] 50 µM | [14] 12.9 µM | [18] 24.1 µM | [15] 78.1 µM
inactive: [1] | [3] | [4] | [7] | [10] | [16]

O=C(O)c1[nH]n(-c2ccc(S(=O)(=O)O)cc2)c(=O)c1N=Nc1ccc(S(=O)(=O)O)cc1
active: [7] 33 µM
not listed: [9] | [17] | [18]
inactive: all other assays above

NC=O
not listed: [9] | [16] | [17]
inactive: all other assays above

Cc1occc(=O)c1O
not listed: [7] | [16] | [17]
inactive: all other assays above

CS(=O)(=O)c1ccc([C@@H](C[C@H]2CCC(=O)C2)C(=O)Nc2cnccn2)cc1Cl
active: [1] 24.4 µM | [3] 2.19 µM | [8] 0.753 µM | [10] 1.28 µM | [11] 9.92 µM | [12] 1.54 µM | [18] 11 µM | [15] 12.5 µM | [16] 1.29 µM
inactive: [2] | [4] | [5] | [6] | [13] | [14]

CC(COCC(C)OC(=O)c1ccccc1)OC(=O)c1ccccc1 (configuration not stated)
active: [7] 87.6 µM
not listed: [9] | [17] | [18]
inactive: all other assays above

O=NO
not listed: [3] | [9] | [18]
inactive: all other assays above

C/C=C/C=C/C(=O)O
active: [7] 76.6 µM | [10] 0.246 µM
not listed: [1] | [16] | [17]
inactive: all other assays above
